Experimental findings from PubChem BioAssay AID2018 (Sanford-Burnham Center for Chemical Genomics, 2009) are described below.

The whole screen tested about 1,200 compounds, of which about 600 (50%) were called active. The set was probably picked from earlier hits. Some of the results follow. Results with a measured potency or affinity are listed apart. A number with no mark means an inactive call. Cut-off read from the data, not from the text of the source: active = inhibition above about 42%; inactive = the rest.

In this experiment the target is SUMO-conjugating enzyme UBC9 (Homo sapiens) (UniProt P63279). Put plainly: SUMOylation inhibitor hit validation, confirmation, SUMOylation inhibitor project, biochemical, AlphaScreen (AID 2018). The conditions noted are these: AlphaScreen in vitro SUMOylation assay; at 35 µM; active compounds read high. Background: Bead proximity is the source of the signal in Alpha formats.
Chain of SUMO-conjugating enzyme UBC9 (Homo sapiens) (P63279 whole entry, looked up): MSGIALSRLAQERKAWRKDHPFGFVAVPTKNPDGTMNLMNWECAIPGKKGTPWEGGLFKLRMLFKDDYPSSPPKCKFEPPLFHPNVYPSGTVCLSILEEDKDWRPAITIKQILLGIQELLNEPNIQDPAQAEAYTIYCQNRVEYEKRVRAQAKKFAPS
In the case of `N#CC1=C(N)Oc2n[nH]c(-c3cccs3)c2C1c1cccs1` (stereo not drawn), the inhibition was 33.5%.

`O=[N+]([O-])c1ccc(C=Nc2cccc3ccccc23)s1`: the inhibition is 82.6% (active).

For `Cc1cc2c(NC(=O)Nc3ccc(F)cc3)cccc2nn1`, the inhibition is 10.5%.

Consider `CC1CCN(CCCn2c(=S)[nH]c3ccc(N4CCOCC4)cc3c2=O)CC1`, for which the inhibition was -13.8%.

As for `Nc1ccc(-c2nc3ccc(N)cc3[nH]2)cc1`, the inhibition is -8.6%.

Take `S=C(Nc1ccc2nsnc2c1)N1CCCC1`: the inhibition is 17.9%.

Regarding `Cc1cnc(C(=O)OCC(=O)c2ccc(F)cc2)cn1`, the inhibition is 1.5%.

With `Cn1nccc1NC(=O)Nc1cccc(Br)c1`, the inhibition is -0.2%.

For the molecule `Cc1c(CC(=O)N2CCN(C(=O)C3COc4ccccc4O3)CC2)c(=O)oc2c(C)c(O)ccc12` (stereo not drawn), the inhibition is 17.7%.

Consider `O=C1S/C(=C\C=C\c2ccco2)C(=O)N1c1ccc(O)cc1`, for which the inhibition was 40.4%.

For the molecule `O=C(O)/C=C\c1cn(-c2ccccc2)nc1-c1cc2ccccc2o1`, the inhibition was 27.9%.

As for `CN1C(=O)c2cccc3c(S(=O)(=O)NCc4ccco4)ccc1c23`, the inhibition is 5%.

Turning to `CC1=NN(c2ccc(C)cc2C)C(=O)C1C(c1cccc(O)c1)C1C(=O)N(c2ccc(C)cc2C)N=C1C` (stereo not drawn), the inhibition is 81.1% (active).

Regarding `COCCN=c1scc(-c2ccco2)n1/N=C/c1ccc(O)c(O)c1O`, the inhibition is 82.6% (active).

Turning to `Cc1cc(-c2csc(NC(=O)c3ccc(=O)[nH]c3)n2)c(C)n1Cc1ccccc1`, the inhibition was 29.1%.

Consider `Cc1ccc(C)c(S(=O)(=O)C(C#N)c2nc3ccccc3nc2N2CCCC2)c1` (stereo not drawn), for which the inhibition was 44.3% (active).

Regarding `COc1ccc(S(=O)(=O)C(C#N)c2nc3ccccc3nc2N2CCCCC2)cc1` (stereo not drawn), the inhibition was 42.8% (active).

Regarding `Cc1ccc(/C=C2\SC(=S)N(c3cccnc3)C2=O)o1`, the inhibition was 33.6%.

Turning to `COc1ccc(S(=O)(=O)C(C#N)c2nc3ccccc3nc2N2CCC(C)CC2)cc1` (stereo not drawn), the inhibition is 15.7%.

With `O=C(NCc1ccccc1)Nc1cccn(Cc2ccccc2)c1=O`, the inhibition is 3.6%.

For `Cc1cc(-c2csc(N)n2)c(C)n1Cc1ccco1`, the inhibition is 21.9%.

Turning to `Cc1ccc(C)c(S(=O)(=O)Nc2ccc(O)c3ccccc23)c1`, the inhibition was 39.8%.

As to `CCOC(=O)c1ccc(N2C(=O)c3n[nH]c(-c4ccco4)c3C2c2ccc([N+](=O)[O-])cc2)cc1` (stereo not drawn), the inhibition was 34.2%.

As to `Cn1c(-c2ccc(C=O)s2)nc2ccccc21`, the inhibition was 14.4%.

As for `Cc1ccccc1-c1nc2cc(N)ccc2o1`, the inhibition was 21.4%.

For the molecule `CC(C)Cn1c(N)c(C(=O)NCC2CCCO2)c2nc3ccccc3nc21` (stereo not drawn), the inhibition was 0%.

Take `CC(C)N(C(=O)Nc1ccc2nccnc2c1)C(C)C`: the inhibition was 44.2% (active).

For the molecule `NNC(=O)c1oc2nc(-c3ccco3)cc(-c3ccco3)c2c1N`, the inhibition is 56.6% (active).

As to `O=C(Nc1ccc2nsnc2c1)N1CCCCC1`, the inhibition was 2.3%.

Take `N#Cc1c(N)n(-c2cccc(C(=O)O)c2)c2nc3ccccc3nc12`: the inhibition was 43% (active).

As for `Cc1oc2c(c(C)cc3oc(=O)c(CC(=O)N[C@H](C(=O)O)C(C)C)c(C)c32)c1C`, the inhibition was 10.7%.

For `CN(C)S(=O)(=O)c1cc(NC(=O)CNCc2ccccc2)ccc1Cl`, the inhibition is -19.5%.

On to `COc1cccc(C(c2c(C)[nH]n(-c3ccccc3)c2=O)c2c(C)[nH]n(-c3ccccc3)c2=O)c1OC`, for which the inhibition was 89.3% (active).

For `Cc1oc2c(c1C(=O)N1CCC(C)CC1)C(=O)c1ccccc1C2=O`, the inhibition is 29.2%.

As to `CCc1ccc2c(c1)C(NC(C)=O)C(=O)N2CCN1CCOCC1` (stereo not drawn), the inhibition is 96.7% (active).

Consider `COc1ccc(OC)c2c1C(=O)c1ccccc1C2=O`, for which the inhibition is 44% (active).

Turning to `COc1cc2c(C#N)c(N3CCN(C)CC3)nc(N)c2c(N)n1`, the inhibition is 21.5%.

Consider `CC1=NN(c2ccc(Cl)cc2)C(=O)C1C(c1ccccc1O)c1c(C)[nH]n(-c2ccc(Cl)cc2)c1=O` (stereo not drawn), for which the inhibition is 82.4% (active).

With `COc1cccc(Cn2cccc(NC(=O)NC3CCCCC3)c2=O)c1`, the inhibition is 25.8%.

As for `Cc1ccc(-c2[nH]c(-c3ccc(C(=O)O)cc3)nc2-c2ccccc2)cc1`, the inhibition is 49.3% (active).

`CN(C)C=Nc1ccc2nc3c(cc2c1)[nH]c1ccccc13`: the inhibition is 20.5%.

As to `CCc1ccc(NC(=S)Nc2cccc3cnccc23)cc1`, the inhibition was 69.6% (active).

For the molecule `O=c1[nH]c(Nc2ccccc2)cc2ccccc12`, the inhibition was 102% (active).

Consider `COCCCn1c(C(=O)N2CCOCC2)cc2c(=O)n3ccccc3nc21`, for which the inhibition was 2.8%.

For `O=C(CNc1cccc2ccccc12)N/N=C/c1ccccn1`, the inhibition was -1.7%.

For the molecule `O=C(Nc1ccc(Cl)c(Cl)c1)Nn1cnnc1`, the inhibition was -10.6%.

As for `O=C(O)/C=C/C(=O)Nc1ccc2c(c1)NC(=O)CO2`, the inhibition was 13.1%.

With `Nc1nnc(-c2cc3c(ccc4ccccc43)oc2=O)s1`, the inhibition was 46.1% (active).

For `CC1CCN(Cc2cc(=O)oc3cc(O)c(Cl)cc23)CC1`, the inhibition is -10.6%.

Turning to `Cc1nc2ccc(NC(=O)NCc3ccco3)cc2s1`, the inhibition is -8.1%.

In the case of `CCCCCC(=O)Nc1ccc(-c2cn3cccnc3n2)cc1`, the inhibition is 10.6%.

Take `Nc1ccccc1NC1=CC(=O)CC(c2ccco2)C1` (stereo not drawn): the inhibition was 18.4%.

Take `COc1cc(OC)cc(-c2nc(-c3ccccc3)no2)c1`: the inhibition is -70.2%.

Consider `CCOc1ccc(C=Nc2cccc3ncccc23)cc1`, for which the inhibition is 23.5%.

As for `COc1cccc2c1C(=O)c1ccc3ccccc3c1C2=O`, the inhibition is 75.8% (active).

Take `O=C(CNc1cccc2ccccc12)N/N=C/c1ccc([N+](=O)[O-])cc1`: the inhibition is -19.8%.

As to `Cc1cccc(C(=O)O)c1NC(=O)c1ccc(F)cc1`, the inhibition was 2.9%.

For `O=C1C(Cl)=C(N2CCN(c3ccccc3[N+](=O)[O-])CC2)C(=O)c2ccccc21`, the inhibition was 101% (active).

With `COc1ccc(S(=O)(=O)/N=C2/NC(=O)/C(=C\c3ccco3)S2)cc1`, the inhibition was 40.6%.

Regarding `N#Cc1ccsc1NC(=O)CN1CCN(c2ccc(O)cc2)CC1`, the inhibition is 5.7%.

In the case of `Nc1ccc(N(CCO)CCO)cc1`, the inhibition is 38.6%.

`COCCn1c(-c2ccco2)nc2nc3ccccc3nc21`: the inhibition was 19.2%.

Turning to `Cc1ccc(F)c(NC(=S)Nc2cccc3ccccc23)c1`, the inhibition is 10.1%.

As to `Cc1nn(-c2ccccn2)c2c1C(=O)C(Br)CC2` (stereo not drawn), the inhibition was 97.2% (active).

On to `O=[N+]([O-])c1cc([N+](=O)[O-])c2nonc2c1Nc1ccc(O)cc1`, for which the inhibition was 37.6%.

`COc1ccc(OC)c(S(=O)(=O)NCCc2cn3ccsc3n2)c1`: the inhibition is 44.5% (active).

With `Cc1nn2cc(-c3ccccc3)nc2[nH]c1=O`, the inhibition is 9.6%.

As to `COc1cc(/C=C2/C(=O)N(c3ccccc3)N=C2C)ccc1OS(=O)(=O)c1ccccc1`, the inhibition was 91.3% (active).

As to `O=C(NCCNc1ccc2ccccc2c1)c1cccn2c(=O)c3sccc3nc12`, the inhibition was 23.7%.

For the molecule `COc1ccc(-c2cc(=O)[nH][nH]2)cc1`, the inhibition is 27.6%.

Turning to `O=[N+]([O-])c1ccc(C=Nc2ccc(Cl)c([N+](=O)[O-])c2)s1`, the inhibition was 98.4% (active).

As to `Cc1ccc(C)c(S(=O)(=O)C(C#N)c2nc3ccccc3nc2N2CC(C)OC(C)C2)c1` (stereo not drawn), the inhibition is 4.8%.

Turning to `O=C(N/N=C/c1ccc(-c2ccc(Cl)c(C(=O)O)c2)o1)c1cc2c(ccc3ccccc32)o1`, the inhibition was 102% (active).

As for `O=S(=O)(c1ccc2nc(-c3ccco3)c(-c3ccco3)nc2c1)N1CCOCC1`, the inhibition was 52% (active).

`Nc1ccc(N2CCCCC2)c2nonc12`: the inhibition is 78.2% (active).

Consider `OC(COc1ccccc1)CSc1ncn[nH]1` (stereo not drawn), for which the inhibition was 2.4%.

For `Cc1ccc(N/N=C2\CC(=O)c3ccccc32)cc1Cl`, the inhibition is 78.3% (active).

`Cc1ccc(Cn2nnnc2CN2CCC(NC(=O)C(C)(C)C)CC2)cc1`: the inhibition was -8.9%.

Regarding `COc1ccc(OC)c(-n2c(-c3cc(-c4ccco4)[nH]n3)n[nH]c2=S)c1`, the inhibition was 48.4% (active).

On to `O=c1c(=Nc2ccccc2O)c(=O)c2ccccc12`, for which the inhibition is 9.9%.

Consider `Nc1ccc2nn(-c3ccccc3)nc2c1`, for which the inhibition was 68.1% (active).

As for `Oc1cccc2c(NC(=S)Nc3ccc(SC(F)F)cc3)cccc12`, the inhibition was 36.5%.

On to `CCOC(=O)c1c(C)oc2c1C(=O)c1ccccc1C2=O`, for which the inhibition was 47.8% (active).

On to `CC(C)c1ccc(NC(=S)Nc2cccc3ccccc23)cc1`, for which the inhibition is 24.3%.

Turning to `CCN1C(=O)N(CC)c2cccc3cccc1c23`, the inhibition is 10.6%.

For the molecule `C=CCNC(=O)C(C#N)c1nc2ccccc2nc1N1CCCCCC1` (stereo not drawn), the inhibition was 30.3%.

For `C=CCN(CC=C)C(=S)Nc1ccc2nsnc2c1`, the inhibition was 23.6%.

`CN(C)C=Nc1ccc2nn(-c3ccccc3)nc2c1`: the inhibition was -10.8%.

For the molecule `CN(C)/C=N/c1nc2nccc(-c3cccnc3)n2n1`, the inhibition was -4%.

Take `COc1cccc(OC)c1C(=O)N1CCNCC1`: the inhibition was -1.1%.

As for `COc1ccc(C(N)c2nccc3cc(OC)c(OC)cc23)cc1OC` (stereo not drawn), the inhibition was 22.1%.

For `CCOc1ccc(C2Nc3cccc4cccc(c34)N2)cc1OC`, the inhibition is 73.4% (active).

As for `CCOc1ccc(C2C=C(c3ccccc3)Nc3ncnn32)cc1` (stereo not drawn), the inhibition was 13.5%.

In the case of `CC(C)=CCC1=C(OCC(=O)O)C(=O)c2ccccc2C1=O`, the inhibition is 99.7% (active).

Regarding `Cc1ccc(C(=O)c2c3ccc(N)cc3nn2CCC(N)=O)cc1`, the inhibition is 38.2%.

For the molecule `CC1CCCCC1NC(=O)c1cc2c(=O)n3ccccc3nc2n1C` (stereo not drawn), the inhibition is -8.7%.

On to `COc1cc2c(cc1OC)C(C)=NC1(CCCCC1)C2`, for which the inhibition was -0.1%.

For `COC1=C(Nc2ccc(O)cc2)C(=O)c2ccccc2C1=O`, the inhibition was 74.4% (active).

The inhibition is the change of the read-out against control, counted positive when it falls.
